Assay outcomes from PubChem BioAssay.
This is one part of a sample in which hits are shown more often than they occur.
nsP2pro primary = blocks chikungunya virus nsP2 protease peptide cleavage; Q8JUX6; FRET peptide cleavage, nsP2pro, fluorescence 1 h; Potency, µM (titrated, usually from 24.9 µM), for inactives: at the highest dose activity change, negative = inhibition, actives largely listed as inhibitors; 1.1% of 31,000 active; calls by dose curve; further: nearly all actives have a fitted effect of over 60% in size
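Enzyme 150 nM, substrate 2.5 uM (both final); Tris-HCl 10 mM pH 8.0 + 0.01% Tween 20; cpd up to 25 uM, 7 pts; 15 min preinc., 1 h RT; fluorescence ex 525/em 598.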
* hit, by the source's call; i = inactive; ! = not confirmed by another sample; [ ] = dose if it differs, or a comment. On the % scale 0 is the no-effect control and ±100 the full control effect; potency means the concentration at half of the fitted maximal effect.

SMILES | nsP2pro primary
O=C(Nc1ccc(N2CCOCC2)c(F)c1)Nc1nnc(-c2ccncc2)s1 | i
O=C1CN(Cc2ccc(Cl)cc2)CCN1c1ccc(Cl)nn1 | 4%[39.2 µM]
CC1CCC(=O)CC(SCC(O)C(=O)O)CCC(=O)O1 (stereo not drawn) | 11µM*
COc1cccc(-c2ccc(CN3CCCC(NC(=O)c4ccc(Cl)cc4)C3)cc2)c1 (stereo not drawn) | 1%
CCNC(=O)N[C@@H]1C=C[C@@H](c2c(C)nn(-c3ccc(F)cc3)c2C)C1 | 2%[39.2 µM]
O=C(CCc1ccc2c(c1)OCO2)N[C@H](c1ccccn1)C1CC(O)C1 (stereo partly drawn) | i
O=c1ccc(-c2cccs2)c2n1C[C@H]1C[C@@H]2CN(S(=O)(=O)c2ccccc2)C1 | 16µM*
CC1(C)C(/C=C/C=C/C=C/C=C2/N(CCCCS(=O)(=O)O)c3ccc4ccccc4c3C2(C)C)=[N+](CCCCS(=O)(=O)[O-])c2ccc3ccccc3c21 | -4%
CCOc1ccc(C(=O)Nc2ccc3nc(SCC(=O)N4CCCC4)sc3c2)cc1 | -11%
CCOc1cc2ncc(C#N)c(Nc3ccc(F)c(Cl)c3)c2cc1NC(=O)/C=C/CN(C)C | 48%
Cc1ccc(C)c(-c2cc(C(F)(F)F)nn2-c2ccc(S(N)(=O)=O)cc2)c1 | 8%
Cc1nc2c(NC3CCN(C(=O)c4cnccn4)CC3)cccn2n1 | 11µM*
O=C(/C=C/c1ccc(O)c(O)c1)OC[C@H]1O[C@@H](OC2CCCCC2O)[C@H](O)[C@@H](O)[C@@H]1O (stereo partly drawn) | 54%[10 µM]
COC(=O)[C@@H](N)CS | 11µM*
O=C([C@@H]1C[C@H](N2CCN(c3ncccn3)CC2)CN1)N1CCC(F)(F)C1 | -13%
CC(=O)Nc1ccc2c(c1)S(=O)(=O)N=C(CC(C)C)N2CC(C)C | 2%
CCC[C@@H](NC(=O)[C@@H]1[C@H]2CCC[C@@H]2CN1C(=O)[C@@H](NC(=O)[C@@H](NC(=O)c1cnccn1)C1CCCCC1)C(C)(C)C)C(=O)C(=O)NC1CC1 | 7.9µM*
Cc1cc(C)c(S(=O)(=O)n2cc(C)cc2C)c(C)c1 | -29%
O=c1[nH]c2ccc(S(=O)(=O)Nc3cc(Cl)ccc3O)cc2o1 | 26%
O=c1c2ccc(-c3cn[nH]c3)cc2nc2sc(Nc3ccc4c(c3)CCC4)nn12 | i
CCOC(=O)CCNC(=O)N1CCCC(c2nc(C(C)C)no2)CCNC(=O)CC1 (stereo not drawn) | i
COC(=O)[C@H](Cc1ccc(OC)cc1)NC(=O)[C@H]1CN(S(=O)(=O)c2ccccc2)CCN1S(=O)(=O)c1ccccc1 | 2%
CC(C)=CCN1Cc2ccccc2NC(=O)C12CCNC2 (stereo not drawn) | 10µM*
CC(C)(C)OC(=O)N1CCN(c2ccc(NCc3cc(-c4ccc(C#N)cc4)co3)cc2)CC1 | i
c1ccc(-c2nc(C3CC3)no2)c(OC2CCNC2)c1 (stereo not drawn) | i
SMILES | nsP2pro primary
CCN(CC)C(=O)COC(=O)c1ccc(S(C)(=O)=O)c([N+](=O)[O-])c1 | -4%
CC(C)(C)OC(=O)N1CCN(c2ccc(NCc3ccc(-c4ccc(C(C)(C)C)cc4)o3)cc2)CC1 | -1%
Cc1ccc(CCNC(=O)c2c(C)nn(-c3ccc(F)cc3)c2-n2cccc2)cc1 | -17%
CO/N=C(\C(=O)N[C@@H]1C(=O)N2C(C(=O)O)=C(CSc3cnns3)CS[C@H]12)c1csc(N)n1 | -46%
c1ccc(-n2ccc(-c3nnc4n3CCCCC4)c2)cc1 | 13µM*
CCOC(=O)c1ccoc1-c1ccc2ncnc(NCc3ccc(C)o3)c2c1 | 4%
C=C[C@@]12COC(=O)C(=C)C1[C@@H](O)[C@H](C(=C)C(=O)OC)[C@@H](OC(=O)C(=C)CO)C2 (stereo partly drawn) | -13%[10 µM]
COc1cccc(NC(=S)N2CCN(c3cccc(C(F)(F)F)n3)CC2)n1 | -14%
CCN(CC)C(=O)N[C@H]1C[C@@H]2c3cccc4[nH]cc(c34)C[C@H]2N(C)C1 | 22%
CCOc1ccc(NC(=O)c2nc(S(=O)(=O)Cc3ccccc3)ncc2Cl)cc1 | 145%
Cc1cc(C)nc(NC(=S)N2CCN(c3nncs3)CC2)c1 | -9%
COc1ccc(NC(=O)N[C@@H]2C=C[C@@H](c3c(C)nn(CCC#N)c3C)C2)cc1 | 13µM*
CN1CCN(C(=O)CN[C@@H]2C[C@H]2c2ccc(OCc3ccccc3)cc2)CC1 | -10%
CC1(COc2ccc(N3CCC(Oc4ccc(OC(F)(F)F)cc4)CC3)cc2)Cn2cc([N+](=O)[O-])nc2O1 (stereo not drawn) | -6%
O=C(O)c1cc(O)c(O)c(O)c1 | 12µM*!
Cc1cc(C)nc(NC(=S)N2CCN(c3nc4ccccc4s3)CC2)c1 | -8%
CCc1cc(C(=O)N2CCN(c3ccccc3)CC2)no1 | -2%
Cc1cn(-c2cc(F)cc(NC(=O)c3ccc(C)c(Nc4nccc(-c5cccnc5)n4)c3)c2)cn1 | i
O=C1CCCC2=C1C(c1[nH]ncc1Cl)N=C(Nc1nc3cc(Br)ccc3o1)N2 (stereo not drawn) | i
